# UBC9 SUMO inh = inhibitors of human SUMOylation (UBC9); HTRF SUMOylation assay, SAE1/SAE2 + UBC9, in vitro; inhibition, % at 35 µM; 0.36% of 290,000 active; in the data active = inhibition above about 50%, passing the limit was not always enough; inconclusive = no clear call, values can overlap the other calls
# p97 inhibitor = blocks human p97 ATPase activity. P55072. recombinant p97 ATPase, Kinase-Glo ATP luminescence, 3 h. inhibition, % at 8 µM. 0.42% of 220,000 active; in the data active = inhibition above about 15%;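 also: 0% = DMSO vehicle and 100% = wells lacking enzyme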
# PfM18AAP inh-1 = blocks P. falciparum M18 aspartyl aminopeptidase. recombinant PfM18AAP, H-Glu-NHMec fluorogenic cleavage. inhibition, % at 7.35 µM. 1.2% of 290,000 active. AID 1822;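 active = inhibition above the campaign mean inhibition over all tested compounds plus 3 SD, cut at about 28% in these data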;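 also: 0% = plate median of test compound wells and 100% = 2 mM ZnCl2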
# PHOSPHO1 inh = inhibitors of human PHOSPHO1 phosphatase; Q8TCT1; recombinant PHOSPHO1, absorbance phosphatase assay; inhibition, % at 13.3 µM; 1.1% of 290,000 active; in the data active = inhibition above about 60%
# HDAC3 inh = inhibitors of human histone deacetylase 3 | O15379 | 0.15% of 320,000 active | inhibition, % at 8.3 µM | recombinant HDAC3, fluorogenic peptide/trypsin coupled, fluorescence | AID 2718; in the data active = inhibition above about 26%, passing the limit was not always enough; inconclusive = no clear call, values can overlap the other calls
# G6PDH counter = L. mesenteroides G6PDH inhibition counter-screen; inhibition, % at 5 µM; 0.12% of 200,000 active; Purified L. mesenteroides G6PDH, diaphorase/resazurin coupled fluorescence, 45 min; in the data active = inhibition above about 50%
# PfM18AAP inh-2 = PfM18AAP inhibition, confirmation; shares compounds with PfM18AAP inh-1; recombinant PfM18AAP, H-Glu-NHMec fluorogenic cleavage; inhibition, % at 7.35 µM; 28% of 2,400 active; AID 2170;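 active = mean inhibition over replicate wells above the hit cutoff set for the earlier primary screen, cut at about 29% in these data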;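 also: 0% = median of test compound wells and 100% = 2 mM ZnCl2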
# CTSL1 confirm = Cathepsin L (human) inhibition, confirmation; shares compounds with PfM18AAP inh-1; purified cathepsin L1, Z-Leu-Arg-MCA fluorescence; inhibition, % at 5.96 µM; 2,400 tested, under 10 active; AID 2178;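 active = average inhibition across replicates above the hit cutoff set in the earlier primary screen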;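 also: 0% = median of test compound wells and 100% = Z-Phe-Ala-diazomethylketone 1 µM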
# Starred values were filed as active, the others as inactive; ? = inconclusive; / = not tested or not shown. In the library only some 2.5% were active in any assay of this set; here they are far more common.
SMILES,UBC9 SUMO inh,p97 inhibitor,PfM18AAP inh-1,PHOSPHO1 inh,HDAC3 inh,G6PDH counter,PfM18AAP inh-2,CTSL1 confirm
CCOC(=O)CNC(=O)CSc1nc(Cc2ccccc2)nc2ccccc12,4,/,2,8,-1,/,/,/
Cc1[nH]n(-c2ccc(F)cc2)c(=O)c1/C=N/c1sc2c(c1C#N)CCCC2,11,-7,34*,-21,-16,-1,-56,3
O=c1cccccc1NCc1ccccc1,10,4,42*,16,-2,13,-41,3
Cc1ccsc1C(=O)OCC(=O)N1CC(C)CC(C)C1 (centres undefined),/,/,/,/,4,/,/,/
COc1ccccc1Nc1ccc(NS(=O)(=O)c2ccc(C(C)=O)cc2)cc1,-8,/,-42,27,5,/,/,/
N#CC1=C(N)Oc2n[nH]c(-c3cccnc3)c2C1c1ccc([N+](=O)[O-])o1 (centres undefined),7,11,33*,12,10,0,-36,-5
Cc1cnc(NC(=O)c2cccc(S(=O)(=O)N3CCOCC3)c2)s1,/,/,/,/,9,/,/,/
COc1ccc(C(O)(C(=O)NNc2ccc(C)cc2)c2cccs2)cc1 (centres undefined),3,3,42*,31,2,5,-47,-1
O=C(O)CCn1c2c(c3ccccc31)CCCC2,20,-2,45*,16,-1,7,-28,4
CCOC(=O)c1cnc2cc(F)c(F)cc2c1N1CCOCC1,7,/,-12,37,6,/,/,/
COc1ccc(N(CC(=O)NC2CCCCC2C)S(=O)(=O)c2c(C)nn(C)c2C)cc1 (centres undefined),-1,/,3,33,1,/,/,/
Oc1cccc(Nc2c3ccccc3nc3ccccc23)c1,2,/,37*,61*,-5,/,-48,4
COc1cc(-c2nn3c(C4CCCCC4)nnc3s2)cc(OC)c1OC,32,-1,3,46,1,3,/,/
Cc1cc(=O)[nH]c(N/N=C/c2ccccc2Cl)n1,9,/,12,33,6,/,/,/
Cn1c(SCC(=O)c2ccc(O)c(O)c2)nnc1-c1ccccc1,13,/,48*,1,-1,/,17,3
CC1(C)OC(=O)N(NCc2ccccc2)C1(C)O (centres undefined),4,/,2,37,1,/,/,/
CCOc1ccccc1N(CC(=O)Nc1ccccc1C(=O)N1CCCC1)S(C)(=O)=O,-10,/,-9,6,-1,/,/,/
Cc1cccc2sc(NNC(=O)C3COc4ccccc4O3)nc12 (centres undefined),4,3,36*,-9,-3,16,-23,2
O=C(O)CC1Sc2nnc(COc3ccc(Cl)cc3)n2N=C1c1ccccc1 (centres undefined),-1,/,7,-113,7,/,/,/
N#Cc1c(Nc2ccccc2Cl)s[nH]c1=O,-4,12,22,58,4,/,/,/
O=C(NCc1n[nH]c(=S)n1-c1ccccc1)c1ccc(S(=O)(=O)N2CCOCC2)cc1,17,0,11,-63,-2,1,/,/
CCCCn1c(N)c(N(CC)C(=O)c2ccc(C#N)cc2)c(=O)[nH]c1=O,12,/,-2,30,8,/,/,/
NC(=O)c1cc([N+](=O)[O-])c(Cl)cc1NCc1ccccn1,/,/,/,/,-2,/,/,/
COc1ccc(CN2CN(c3ccc(Cl)cc3)C(=O)N(n3cnnc3)C2)cc1,27,3,51*,32,5,5,40*,-2
Cc1cc(NC(=O)CSc2n[nH]c(N)n2)no1,0,5,-9,16,-3,10,/,/
SMILES,UBC9 SUMO inh,p97 inhibitor,PfM18AAP inh-1,PHOSPHO1 inh,HDAC3 inh,G6PDH counter,PfM18AAP inh-2,CTSL1 confirm
Cc1cccnc1NC(=S)NCc1ccco1,18,1,32*,-21,6,10,-20,-5
O=C(CCc1ccc(O)c(O)c1)NNC(=S)Nc1ccc(Br)cc1Cl,-21,-5,54*,-35,-3,18,10,-9
CCCCOC(=O)Nc1ccc(S(=O)(=O)Nn2cnnc2)cc1,-3,-1,50*,1,-4,6,50*,0
O=C(O)C1CCN(C(=O)CSc2nnc3ccccn23)CC1,/,/,/,/,-7,/,/,/
Cc1cc(SCC(=O)N/N=C/c2ccc(O)c(O)c2)nc2ccccc12,6,/,56*,18,6,/,43*,2
Cc1c(NC(=O)Nc2ccc3c(c2)OCO3)cccc1[N+](=O)[O-],6,/,10,37,10,/,/,/
CC(=O)Nc1ccc(-n2cc(-c3ccccc3)[nH]c2=S)cc1,-6,6,64*,29,6,-6,58*,2
Cc1ccc(C(C(=O)NC(C)(C)C)N(Cc2cccs2)C(=O)c2csnn2)cc1 (centres undefined),/,-7,35*,/,12,/,-53,1
CCOC(=O)c1sc(NC(=O)CSc2ncn[nH]2)c(C#N)c1C,6,0,40*,10,3,10,9,-6
N=C1C(c2ccccc2)=C(O)CN1c1cccc2ccccc12,9,0,-1,-18,-4,3,/,/
Fc1ccc(/C=N/n2cnn(Cc3ccccc3Cl)c2=S)cc1,14,5,41*,-107,3,2,-32,2
NNC(=O)c1cc(-c2cccs2)nc2ccccc12,21,4,5,43,-7,/,/,/
CC(C)(C)c1cc(C(=S)N2CCN(CCO)CC2)cc(C(C)(C)C)c1O,15,-6,36*,41,10,30,-7,2
COc1cccc(CNC(=O)CN2C(=O)CSc3ccc(S(=O)(=O)N4CCCCC4)cc32)c1,/,/,2,36,2,/,/,/
CCc1csc(CCNC(=O)C2CCC(=O)N(CCc3cccc(F)c3)C2)n1 (centres undefined),6,/,-16,32,6,/,/,/
O=C(CSc1nccn1Cc1ccccc1)NC1CCCC1,6,/,9,-20,/,/,/,/
Cc1cc(C)c2c(N)c(C(=O)c3ccccc3)sc2n1,28,1,-4,-1,-2,/,/,/
Cc1cccc(-n2cc(-c3ccccc3)[nH]c2=S)c1,-3,/,39*,/,8,/,13,4
CCN(CC)c1ccc(C2C3CCCCC3(O)CCN2CC(=O)N2CCCCC2)cc1 (centres undefined),10,2,49*,13,5,13,-8,4
C=CCn1c(Cc2ccccc2)n[nH]c1=S,-6,5,34*,27,1,4,-5,-1
Nn1cnnc1N/N=C/c1ccc(Cl)c([N+](=O)[O-])c1,18,11,57*,27,-2,18,-41,-4
CC(=O)N1CCC(=NNC(=O)CSc2cc(C)c(Br)cc2C)CC1,0,7,0,3,-5,1,/,/
